# D1 potentiator = Potentiators of Human D1 Dopamine Receptor: qHTS; AID 504651, 2011; potentiation, % at 10 µM; D(1A) dopamine receptor (Homo sapiens), P21728; 0.036% of 360,000 active; HEK293 TREx D1 cells, calcium flux, dopamine EC20 potentiation; in the data active means potentiation above about 30%; further: 0% is about no effect
# Target sequence (P21728 whole entry, looked up): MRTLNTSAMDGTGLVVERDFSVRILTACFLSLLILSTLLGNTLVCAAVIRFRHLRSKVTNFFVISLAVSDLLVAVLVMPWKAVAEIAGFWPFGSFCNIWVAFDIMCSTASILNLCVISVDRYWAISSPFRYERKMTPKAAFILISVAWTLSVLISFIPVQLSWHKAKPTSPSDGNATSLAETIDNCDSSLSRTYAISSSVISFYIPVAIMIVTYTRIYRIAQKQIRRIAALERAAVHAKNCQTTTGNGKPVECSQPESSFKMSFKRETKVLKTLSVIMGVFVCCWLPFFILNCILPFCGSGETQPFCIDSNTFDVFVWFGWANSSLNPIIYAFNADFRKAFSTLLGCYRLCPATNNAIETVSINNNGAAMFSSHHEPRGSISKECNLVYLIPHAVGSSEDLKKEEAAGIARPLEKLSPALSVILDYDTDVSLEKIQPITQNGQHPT
# D1 antagonist = Antagonist of Human D 1 Dopamine Receptor: qHTS. D(1A) dopamine receptor (Homo sapiens), P21728. HEK293 TREx D1 cells, calcium flux, dopamine EC80; hits give low values. activity change, negative = inhibition, % at 10 µM. 3.2% of 360,000 active. AID 504652, 2011; in the data active means activity change below about -30%; further: on the % scale 0 is the no-effect control and ±100 the full control effect
#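 Tetracycline-induced HEK293 T-REx cells with force-coupled D1 receptor were loaded with a no-wash calcium dye. Compound was added after a 10 s baseline and read kinetically for 180 s; EC80 dopamine was then added and calcium flux followed another 180 s.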
# TRHR ag = qHTS for Small Molecule Agonists and Allosteric Enhancers of Human TRH Receptor: Primary Screen for Agonists | Thyrotropin-releasing hormone receptor (Homo sapiens), P34981 | TRHR cells, calcium flux fluo-8, FDSS agonist mode | activation, % at 2 µM | AID 493084, 2011 | 0.18% of 360,000 active; further: 0% is about no effect
#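 Agonist-mode FDSS calcium read (Ex 480/Em 530, 1 s cycles) in 1536-well TRHR cells with fluo-8 dye, after 10-cycle baseline and 23 nL compound addition; TRH at EC20 (10 nM final) added afterwards for the enhancer phase.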
# TRHR enhancer = qHTS for Small Molecule Agonists and Allosteric Enhancers of Human TRH Receptor: Primary Screen for Enhancers; Thyrotropin-releasing hormone receptor (Homo sapiens), P34981; TRHR cells, fluo-8 calcium fluorescence, EC20 TRH enhancement; enhancement, % at 2 µM; 0.66% of 360,000 active; AID 493056, 2011; in the data active means enhancement above about 30%; further: 0% is about no effect
#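 TRHR-expressing cells loaded with fluo-8 calcium dye were read kinetically (ex 480/em 530) during compound addition, then stimulated with an EC20 of TRH (10 nM final). Enhancement of the Gq-mediated intracellular calcium response was scored.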
# D1 ag = Allosteric Agonists of the Human D1 Dopamine Receptor: qHTS; D(1A) dopamine receptor (Homo sapiens), P21728; HEK293 T-REx D1 cells, calcium flux, agonist mode; activation, % at 2 µM; 1% of 360,000 active; AID 504660, 2011; further: 0% is about no effect
#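 Agonism was scored from calcium flux recorded over 180 s (1 read/s) after pintool compound addition, following a 10-cycle baseline. Cells were inducible force-coupled HEK293 TREx D1, plated overnight at 30 C and loaded with no-wash calcium dye.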
# Numbers without * were called inactive; . = not tested or not shown. Compounds with a hit are over-represented: about 4.6% of the library has one in this group of screens. Unless noted, no stated cut-off is given here; in the data, active means activation above about 30%; inactive means the rest.
SMILES,D1 potentiator,D1 antagonist,TRHR ag,TRHR enhancer,D1 ag
Cc1cccc(NC(=O)CSc2nc(-c3cccs3)cc(C(F)(F)F)c2C#N)c1C,-2,0,14,-2,49*
C[C@@H]1C[C@@H]2OC(=O)[C@]3(C)[C@H]2[C@@H](OC3(C)O)[C@]2(C)C(=O)C=C[C@H]12 (some centres not stated),-6,-37*,-1,0,5
CC(C)(C)n1ncc2c(=O)n(CC(=O)NCc3ccccc3)cnc21,-3,-3,0,1,0
O=C(c1cc2cc(Br)ccc2s1)N1CCOCC1,0,-3,0,1,-1
CC(C)=CCN1CCN(Cc2ccc(C#CC(C)(C)O)s2)CC1CCO (configuration not stated),-7,-37*,4,-5,6
CCCCN(C)CCCNC(=O)C1CCN(c2nc3ccc(CC)cc3s2)CC1,3,-53*,3,-1,84*
CC(=O)N1c2ccccc2C(=O)C1N1CCN(c2ccccc2F)CC1 (configuration not stated),-3,10,0,0,3
Cc1ccc(N2C(=O)c3ccc(C(=O)N4CCN(Cc5ccccc5)CC4)cc3C2=O)cc1,-5,-48*,0,-6,58*
COc1ccccc1CNc1nc2ccccc2n1CCN1CCCCC1,5,-35*,0,-7,11
Nc1nonc1C(=O)NCCNCc1ccccc1F,-2,-3,0,0,-2
COc1cccc(CNC(=O)CSc2nc3ccccc3nc2Cc2ccc(C)cc2)c1OC,-2,5,0,33*,4
CCOc1ccc(CCNC(=O)c2ccc(CS(=O)(=O)c3ccccc3C)o2)cc1OCC,-2,3,0,-3,1
COc1ccc(-c2noc(CN(C(=O)C(C)Oc3ccc(C)cc3)C(C)C)n2)cc1 (configuration not stated),-1,-15,0,0,2
CC(C)CNC(=O)CN1C(=O)NC2(CCCc3ccccc32)C1=O (configuration not stated),-6,-16,-1,31*,3
Cc1cccc(-c2noc(-c3ccc(NCc4ccccc4)c([N+](=O)[O-])c3)n2)c1,-2,-2,0,2,3
CN1C/C(=C\c2ccc(N3CCOCC3)cc2)C(=O)/C(=C/c2ccc(N3CCOCC3)cc2)C1,-4,8,21,-6,46*
COc1ccc(C)cc1S(=O)(=O)Nc1cccc(-c2cn3cccnc3n2)c1,-3,-4,0,31*,1
Cc1cccc2c1-c1sc(C(=O)Nc3cccc([N+](=O)[O-])c3C)cc1CO2,-14,-6,0,20,31*
O=C(NCc1ccc(F)cc1)C1(S(=O)(=O)c2ccc(Cl)cc2)CC1,.,4,-3,-4,3
CCCc1nc(SCC(=O)Nc2ccc(N3CCOCC3)cc2)c2ccccc2n1,-20,-36*,1,2,1
COc1ccc(CNC(=S)Nc2ccccc2)cc1Cl,-3,-5,1,-3,5
CCc1ccc2oc(C(=O)N(Cc3ccc(N(C)C)cc3)Cc3ccco3)c(C)c2c1,1,18,1,-1,5
Cn1cnc([N+](=O)[O-])c1Sc1ccc(C(C)(C)C)cc1,2,-1,2,-6,35*
CC(=O)OCCn1c(C)[n+](CCOC(C)=O)c2cc(Cl)c(Cl)cc21,-8,12,0,-3,0
Cc1cccc(C)c1Nc1c(-c2ccccn2)nc2c(C)cccn12,-2,-48*,0,-2,5
SMILES,D1 potentiator,D1 antagonist,TRHR ag,TRHR enhancer,D1 ag
O=C(CCN1C(=O)c2ccccc2C1=O)Nc1ccccc1C(F)(F)F,0,-1,0,-1,0
O=C(C/C=N\OCc1ccc([N+](=O)[O-])cc1)Nc1ccc(Cl)cc1,-7,-30*,0,-5,19
O=C(Oc1ccc2c(c1)OCO2)C12CC3CC(CC(C3)C1)C2,7,9,-1,-10,2
Cc1cnc(C(=O)OCC(=O)Nc2cc(-c3ccccc3)nn2-c2ccccc2)cn1,2,5,0,32*,1
CCN(CC)c1ccc(/C=C(/C#N)C(=O)NCc2ccccc2)o1,-1,-6,59*,8,152*
COC(=O)c1cc(C(=O)OC)cc(-n2c(C)cc(C=O)c2C)c1,3,-4,0,1,2
CC(NC(=O)COC(=O)COc1cccc2c1OC(C)(C)C2)c1ccccc1 (configuration not stated),-3,-2,-1,1,2
CCOC(=O)c1sc(NC(=O)c2cccc(S(=O)(=O)N3CCc4ccccc43)c2)c(C#N)c1C,-11,-32*,2,-2,20
COc1ccc(S(=O)(=O)Nc2cccc(-c3ccc(N4CCC(C)CC4)nn3)c2)c(OC)c1,5,13,0,3,3
COc1ccc(-n2cc(-c3ccccc3)c3c(N4CCN(CCO)CC4)ncnc32)cc1,-13,-36*,4,-2,17
COc1cc2c(cc1OC)CN(C(=O)CSc1ccc(F)cc1)CC2,-4,-87*,0,-20,1
COc1ccc(OC)c(Nc2nc(-c3cccs3)cs2)c1,-2,15,0,-3,0
CNc1cccccc1=S,1,-56*,-1,6,0
CSc1ncc(C(=O)Nc2cccc(C)c2C)c(C)n1,-3,-47*,0,3,0
NS(=O)(=O)c1ccc(NC(=O)COC(=O)C2CCCCC2)cc1,-1,-11,0,0,3
CN1/C(=C\C=Nc2ccc3ccccc3c2)C(C)(C)c2ccccc21,11,14,1,-2,8
Cc1ccc(-c2nc(CS(=O)CC(=O)NC3CC3)c(C)o2)cc1 (configuration not stated),3,12,0,3,0
Cc1ccc(NC(=O)CN(C)C(=O)c2ccc(-n3cncn3)c([N+](=O)[O-])c2)cc1,-5,-55*,0,17,0
Cn1nc(C(F)(F)F)c(-c2ccc(F)cc2)c1NC(=O)Nc1ccc(F)cc1,-12,-67*,2,2,31*
c1ccc(-n2c(SCC3CCCCO3)nnc2-c2cccs2)cc1 (configuration not stated),0,-32*,-1,-2,2
N#C/C(=C/c1ccncc1)c1nc2ccccc2c(=O)[nH]1,0,-12,4,2,4

# Screens as filed in PubChem BioAssay.
